In PubChem BioAssay (NCATS) one finds Potency data, which are given here for 53 compounds.

Molecules are shown by their SMILES. Results filed as inconclusive are left out. Calls of active or inactive are those of the source. Unless noted, calls come from the whole dose curve.

Assay [1] is described as follows: qHTS for Inhibitors of the Functional Ribonucleoprotein Complex (vRNP) of Lassa (LASV) Arenavirus: Viability assay - alamar blue signal for LASV Primary Screen (AID 1347083; calls by dose curve; tested in HEK293 reporter line; note: nearly all actives have a fitted effect of over 80% in size; note: potency is the fitted concentration of half-maximal effect). (In qHTS, concentration-response curves come from the screen itself.)
Assay [2] in a line: qHTS for Inhibitors of the Functional Ribonucleoprotein Complex (vRNP) of Lymphocytic Choriomeningitis Arenaviruses (LCMV): Viability assay - alamar blue signal for LCMV Primary Screen (AID 1347085; calls by dose curve; tested in HEK293 reporter line; note: nearly all actives have a fitted effect of over 80% in size; note: potency is the fitted concentration of half-maximal effect).
Assay [3] concerns the target Nucleoprotein (Lymphocytic choriomeningitis virus (strain Armstrong)) (UniProt P09992). The assay can be described thus: qHTS for Inhibitors of the Functional Ribonucleoprotein Complex (vRNP) of Lymphocytic Choriomeningitis Arenaviruses (LCMV): LCMV Primary Screen - GLuc reporter signal (AID 1347086). Note: series mostly up to about 57 µM; nearly all actives have a fitted effect of over 70% in size.
Assay [4] can be described thus: qHTS of pediatric cancer cell lines to identify multiple opportunities for drug repurposing: Primary screen for TC32 cells (AID 1347089; active = well fitted curve in the direction sought with a large enough effect; an effect the other way counts as inactive or inconclusive; note: nearly all actives have a fitted effect of over 60% in size). The gist of the method: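 In the primary qHTS, MIPE compounds were tested at 11 concentrations (0.78 nM to 46 µM) and NPC compounds at 8 (0.59 nM to 46 µM) on TC32 cells for 48 h. CellTiter-Glo luminescence gave viability.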
The nature of assay [5]: qHTS of pediatric cancer cell lines to identify multiple opportunities for drug repurposing: Primary screen for DAOY cells (AID 1347090; active = well fitted curve in the direction sought with a large enough effect; an effect the other way counts as inactive or inconclusive; note: series mostly up to about 46 µM; nearly all actives have a fitted effect of over 55% in size). The method in brief:
(§1)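 Viability measured as metabolically active cells via CellTiter-Glo luminescence following 48 hours of compound exposure, 11-point dilutions in confirmatory testing. 500-1,000 cells/well plated 5 hours before dosing; controls were DMSO and 2.3 µM bortezomib.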

Assay [6] can be described thus: qHTS of pediatric cancer cell lines to identify multiple opportunities for drug repurposing: Primary screen for SJ-GBM2 cells (AID 1347091; active = well fitted curve in the direction sought with a large enough effect; an effect the other way counts as inactive or inconclusive; note: potency is the fitted concentration of half-maximal effect). The gist of the method: as §1
A short description of assay [7]: qHTS of pediatric cancer cell lines to identify multiple opportunities for drug repurposing: Primary screen for A673 cells (AID 1347092; active = well fitted curve in the direction sought with a large enough effect; an effect the other way counts as inactive or inconclusive; note: potency is the fitted concentration of half-maximal effect; nearly all actives have a fitted effect of over 45% in size). The gist of the method:
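48 h compound exposure, A673, 500-1,000 cells/well, 37 degrees C/5% CO2. MIPE: 11-point, 0.78 nM-46 µM; NPC: 8-point, 0.59 nM-46 µM (final). Readout CellTiter-Glo luminescence after 15 min RT.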

Sequence of Nucleoprotein (Lymphocytic choriomeningitis virus (strain Armstrong)) (P09992 whole entry, looked up): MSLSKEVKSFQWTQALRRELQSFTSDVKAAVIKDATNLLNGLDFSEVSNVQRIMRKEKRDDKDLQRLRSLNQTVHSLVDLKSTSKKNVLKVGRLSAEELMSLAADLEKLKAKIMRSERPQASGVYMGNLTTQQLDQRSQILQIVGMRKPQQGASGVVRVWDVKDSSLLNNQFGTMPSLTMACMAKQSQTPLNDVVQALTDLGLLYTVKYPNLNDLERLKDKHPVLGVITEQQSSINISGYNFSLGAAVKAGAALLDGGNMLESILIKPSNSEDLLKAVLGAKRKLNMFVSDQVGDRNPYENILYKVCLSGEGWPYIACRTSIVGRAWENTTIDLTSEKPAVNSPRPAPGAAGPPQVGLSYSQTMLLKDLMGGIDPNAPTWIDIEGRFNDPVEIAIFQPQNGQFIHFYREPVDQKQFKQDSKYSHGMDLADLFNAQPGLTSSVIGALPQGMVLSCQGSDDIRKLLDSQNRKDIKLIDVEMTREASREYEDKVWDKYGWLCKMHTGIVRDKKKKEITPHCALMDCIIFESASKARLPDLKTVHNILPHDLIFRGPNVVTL

`Cc1ccccc1C(OCCN(C)C)c1ccccc1` (stereo not drawn): the Potency entry in assay [1], in assay [2] and in assay [3] was “inactive” in each case.

As to `CC(=O)N[C@@H](CS)C(=O)O`, the Potency entry in assay [1], in assay [2] and in assay [3] was “inactive” in each case.

`CN(C)CCc1c[nH]c2ccc(CS(=O)(=O)N3CCCC3)cc12`: the Potency entry in assay [1], in assay [2] and in assay [3] was “inactive” each time.

Regarding `COc1cc2nc(N(C)CCCNC(=O)C3CCCO3)nc(N)c2cc1OC` (stereo not drawn), the Potency result in assay [1], in assay [2] and in assay [3] was “inactive” throughout.

`CCc1nc(N)nc(N)c1-c1ccc(Cl)cc1`: the results for the Potency in assay [1] and in assay [2] were 38.5 µM (active) and 7.69 µM (active), respectively. In addition, the Potency result in assay [3] was “inactive”.

For `C[N+]1(C)CCC(OC(=O)C(O)(c2ccccc2)C2CCCC2)C1` (stereo not drawn), the Potency entry in assay [1], in assay [2] and in assay [3] was “inactive” each time.

In the case of `Clc1ccc2c(c1)C(N1CCNCC1)=Nc1ccccc1O2`, the Potency entry in assay [1], in assay [2] and in assay [3] was “inactive” throughout.

For `CN1CCN(C2=Nc3cc(Cl)ccc3Nc3ccccc32)CC1`, the Potency entry in assay [1], in assay [2] and in assay [3] was “inactive” each time.

Consider `Nc1ccc(O)c(C(=O)O)c1`, for which the Potency result in assay [1], in assay [2] and in assay [3] was “inactive” throughout.

In the case of `CC(=O)O[C@]1(C(C)=O)CC[C@H]2[C@@H]3C=C(Cl)C4=CC(=O)[C@@H]5C[C@@H]5[C@]4(C)[C@H]3CC[C@@]21C`, the Potency result in assay [1], in assay [2] and in assay [3] was “inactive” in each case.

As to `COc1cc2nc(N3CCN(C(=O)C4CCCO4)CC3)nc(N)c2cc1OC` (stereo not drawn), the Potency result in assay [1], in assay [2] and in assay [3] was “inactive” each time.

For `CCOC(=O)C1=C(C)NC(C)=C(C(=O)OC)C1c1cccc(Cl)c1Cl` (stereo not drawn), the Potency result in assay [1], in assay [2] and in assay [3] was “inactive” in each case.

On to `CCCC(=O)Nc1ccc(OCC(O)CNC(C)C)c(C(C)=O)c1` (stereo not drawn), for which the Potency entry in assay [1], in assay [2] and in assay [3] was “inactive” each time.

For `C[C@@H](O)[C@H]1C(=O)N2C(C(=O)O)=C(S[C@@H]3CN[C@H](C(=O)N(C)C)C3)[C@H](C)[C@H]12`, the Potency entry in assay [1], in assay [2] and in assay [3] was “inactive” in each case.

On to `Nc1cc(-c2ccncc2)c[nH]c1=O`, for which the Potency entry in assay [1], in assay [2] and in assay [3] was “inactive” each time.

Turning to `Cc1ccccc1N1C(=O)c2cc(S(N)(=O)=O)c(Cl)cc2NC1C` (stereo not drawn), the Potency result in assay [1], in assay [2] and in assay [3] was “inactive” in each case.

`CNCCc1ccccn1`: the Potency entry in assay [1], in assay [2] and in assay [3] was “inactive” in each case.

Regarding `Cc1ccnc2c1NC(=O)c1cccnc1N2C1CC1`, the Potency result in assay [1], in assay [2] and in assay [3] was “inactive” in each case.

With `CN(C)CCOC(C)(c1ccccc1)c1ccccn1` (stereo not drawn), the Potency entry in assay [1], in assay [2] and in assay [3] was “inactive” in each case.

Turning to `CC(C)(C#N)c1cc(Cn2cncn2)cc(C(C)(C)C#N)c1`, the Potency result in assay [1], in assay [2] and in assay [3] was “inactive” in each case.

With `CN1CCN(CCCN2c3ccccc3Sc3ccc(Cl)cc32)CC1`, the Potency result in assay [1], in assay [2] and in assay [3] was “inactive” each time.

On to `CN1CCN(C2=Nc3ccccc3Oc3ccc(Cl)cc32)CC1`, for which the Potency entry in assay [1], in assay [2] and in assay [3] was “inactive” throughout.

Take `Cc1cccc(Nc2ccncc2S(=O)(=O)NC(=O)NC(C)C)c1`: the Potency result in assay [1], in assay [2] and in assay [3] was “inactive” throughout.

With `OCCOCCN1CCN(C(c2ccccc2)c2ccc(Cl)cc2)CC1` (stereo not drawn), the Potency entry in assay [1], in assay [2] and in assay [3] was “inactive” each time.

For the compound `NC(=O)N1c2ccccc2CC(=O)c2ccccc21`, the Potency entry in assay [1], in assay [2] and in assay [3] was “inactive” throughout.

Consider `O=c1n(CCCN2CCN(c3cccc(Cl)c3)CC2)nc2ccccn12`, for which the Potency result in assay [1], in assay [2] and in assay [3] was “inactive” each time.

For `Cc1[nH]cnc1CN1CCc2c(c3ccccc3n2C)C1=O`, the Potency entry in assay [1], in assay [2] and in assay [3] was “inactive” each time.

For the compound `OCCN1CCN(CCCN2c3ccccc3Sc3ccc(Cl)cc32)CC1`, the Potency entry in assay [1], in assay [2] and in assay [3] was “inactive” in each case.

Take `CC(C)(C(=O)O)c1ccc(C(O)CCCN2CCC(C(O)(c3ccccc3)c3ccccc3)CC2)cc1` (stereo not drawn): the Potency result in assay [1], in assay [2] and in assay [3] was “inactive” throughout.

Regarding `NC(=O)OCC(COC(N)=O)c1ccccc1`, the Potency entry in assay [1], in assay [2] and in assay [3] was “inactive” throughout.

In the case of `NS(=O)(=O)c1cc2c(cc1C(F)(F)F)NCNS2(=O)=O`, the Potency result in assay [1], in assay [2] and in assay [3] was “inactive” throughout.

Regarding `O=C1Cc2cc(CCN3CCN(c4nsc5ccccc45)CC3)c(Cl)cc2N1`, the Potency result in assay [1], in assay [2] and in assay [3] was “inactive” in each case.

For `Oc1cn2c(n1)Nc1ccc(Cl)c(Cl)c1C2`, the Potency entry in assay [1], in assay [2] and in assay [3] was “inactive” in each case.

As for `CN1CCN(C(c2ccccc2)c2ccccc2)CC1`, the Potency entry in assay [1], in assay [2] and in assay [3] was “inactive” each time.

On to `COc1ccccc1OCC(O)COC(N)=O` (stereo not drawn), for which the Potency result in assay [1], in assay [2] and in assay [3] was “inactive” in each case.

Consider `CC(C)Oc1ccc2c(=O)c(-c3ccccc3)coc2c1`, for which the Potency entry in assay [1], in assay [2] and in assay [3] was “inactive” throughout.

In the case of `Nc1cccc2c1CN(C1CCC(=O)NC1=O)C2=O` (stereo not drawn), the Potency entry in assay [1], in assay [2] and in assay [3] was “inactive” each time.

For the compound `COC(=O)[C@@H]1CC2=CC(=O)CC[C@]2(C)[C@@]23O[C@@H]2C[C@@]2(C)[C@@H](CC[C@@]24CCC(=O)O4)[C@H]13`, the Potency entry in assay [1], in assay [2] and in assay [3] was “inactive” each time.

In the case of `CC1(C)S[C@@H]2[C@H](NC(=O)[C@H](N)c3ccccc3)C(=O)N2[C@H]1C(=O)O`, the Potency entry in assay [1], in assay [2] and in assay [3] was “inactive” each time.

`Cc1[nH]c(=O)c(C#N)cc1-c1ccncc1`: the Potency result in assay [1], in assay [2] and in assay [3] was “inactive” each time.

Turning to `COCCCC/C(=N\OCCN)c1ccc(C(F)(F)F)cc1`, the Potency result in assay [1], in assay [2] and in assay [3] was “inactive” in each case.

Turning to `CN/C(=C\[N+](=O)[O-])NCCSCc1ccc(CN(C)C)o1`, the Potency result in assay [1], in assay [2] and in assay [3] was “inactive” throughout.

`CC(C)NCC(O)COc1cccc2[nH]ccc12` (stereo not drawn): the Potency result in assay [1], in assay [2] and in assay [3] was “inactive” throughout.

Regarding `O=NN(CCCl)C(=O)NCCCl`, the Potency result in assay [1], in assay [2] and in assay [3] was “inactive” throughout.

As to `CCN(CC)CCOC(=O)C1(C2CCCCC2)CCCCC1`, the Potency entry in assay [1], in assay [2] and in assay [3] was “inactive” throughout.

`CCN1CCN(C(=O)N[C@@H](C(=O)N[C@@H]2C(=O)N3C(C(=O)O)=C(CSc4nnnn4C)CS[C@H]23)c2ccc(O)cc2)C(=O)C1=O`: the Potency entry in assay [1], in assay [2] and in assay [3] was “inactive” in each case.

As for `CN(C)CCC[C@@]1(c2ccc(F)cc2)OCc2cc(C#N)ccc21`, the Potency result in assay [1], in assay [2] and in assay [3] was “inactive” throughout.

Take `COc1ccccc1OCCNCC(O)COc1cccc2[nH]c3ccccc3c12` (stereo not drawn): the Potency entry in assay [1], in assay [2] and in assay [3] was “inactive” in each case.

In the case of `O=C(OC1C[C@H]2CC[C@@H](C1)[N+]21CCCC1)C(O)(c1ccccc1)c1ccccc1` (stereo partly drawn), the Potency entry in assay [1], in assay [2] and in assay [3] was “inactive” in each case.

Turning to `O=C(O)CCCc1ccccc1`, the Potency entry in assay [1], in assay [2] and in assay [3] was “inactive” each time.

As to `Cc1ccc(S(=O)(=O)NC(=O)NN2CCCCCC2)cc1`, the Potency entry in assay [1], in assay [2] and in assay [3] was “inactive” in each case.

With `Cc1cc(C)cc(OCC2CNC(=O)O2)c1` (stereo not drawn), the Potency result in assay [1], in assay [2] and in assay [3] was “inactive” in each case.

On to `Oc1ccc(Cl)cc1Cc1ccccc1`, for which the Potency entry in assay [1], in assay [2], in assay [3], in assay [4] and in assay [5] was “inactive” throughout. Moreover, the figures for the Potency in assay [6] and in assay [7] were 12.3 µM (active) and 49.1 µM (active), respectively.
